These results are taken from PubChem BioAssay.

SMILES strings stand for the structures. The source made the active and inactive calls.

Experiment [1] in a line: small molecules captured by biotinylated probe aFSTL3 – biochemical, small-molecule microarray, fluorescence 635/667, stem cell growth factor project, primary screen (AID 1064).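 Also: measures binding of the biotinylated anti-FSTL3 antibody to printed compounds.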 Particulars: higher = more signal.
Experiment [2] in a line: binders from COS7 lysate, DM2A8 probe, primary screen, torsin A project, cell lysate, small-molecule microarray, fluorescence 635/667 (AID 1065). Conditions: higher = more signal, COS7 lysate expressing mutant human TOR1A.
A short description of experiment [3]: small molecules captured by biotinylated probe aFGF2 – biochemical, small-molecule microarray, fluorescence 635/667, stem cell growth factor project, primary screen (AID 1067).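 Also: measures binding of biotinylated aFGF2 protein to printed compounds on slides; z-score merges feature fluorescence and signal-to-noise across triplicate slides.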 Particulars: higher = more signal.
The nature of experiment [4]: small molecules captured by biotinylated probe aFGF10 – biochemical, small-molecule microarray, fluorescence 635/667, stem cell growth factor project, primary screen (AID 1071).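 Also: score merges 667 nm spot intensity and signal to noise from triplicate slides.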 Particulars: higher = more signal.
Experiment [5] has as its target Neurogenic locus notch homolog protein 2 (Homo sapiens) (UniProt Q04721). Description: small molecules binding Notch2 protein – biochemical, small-molecule microarray, 635 nm fluorescence, stem cell growth factors, primary screen (AID 1073). Conditions: higher = more signal.
Experiment [6] concerns the target Pro-neuregulin-1, membrane-bound isoform (Homo sapiens) (UniProt Q02297). Description: small molecules binding neuregulin-1 protein – biochemical, small-molecule microarray, fluorescence 635/667, psychiatric disease protein project, primary screen (AID 1075).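 Also: score combines 667 nm spot fluorescence with signal to noise.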 Particulars: NRG1 binding, 635 nm fluorescence, higher = more signal.
The test system of experiment [7] is Neuregulin-1 EGF-like domain. Description: small molecules binding NRG1 EGF domain – biochemical, small-molecule microarray, 635 nm fluorescence, primary screen (AID 1081).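 Also: binding of the protein to compounds printed on small-molecule microarray slides.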 Particulars: higher = more signal.
Experiment [8] is described as follows: FRG1 expression reporter modulators in myotubes – cell-based, C2C12 myotubes, firefly/Renilla luciferase, luminescence, FRG1 inhibition for FSHD, primary screen (AID 1084). Particulars: FRG1 promoter luciferase, higher = more signal, called active from +8 up or from −8 down.
The nature of experiment [9]: small molecules captured by biotinylated probe aFST – biochemical, small-molecule microarray, fluorescence 635/667, stem cell growth factor project, primary screen (AID 1086).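 Also: score merges 667 nm fluorescence with signal-to-noise of each printed compound spot.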 Particulars: higher = more signal.
Experiment [10] is described as follows: binders of probe aHhip on microarray, primary screen, stem cell growth factor project, biochemical, small-molecule microarray, fluorescence 635/667 (AID 1087).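 Also: score merges spot fluorescence at 667nm with spot signal to noise ratio.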 Conditions: higher = more signal.
Experiment [11] concerns PRMT1 (protein arginine N-methyltransferase 1). Description: small molecules binding arginine methyltransferase PRMT1 – biochemical, small-molecule microarray, 635 nm fluorescence, primary screen (AID 1088).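 Also: binding of Prmt1 protein to compounds spotted on small-molecule microarray slides.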 Particulars: higher = more signal.
The nature of experiment [12]: growth effects on S. cerevisiae YJM789 – YJM789 clinical isolate, OD600, 24 h, basal, primary screen (AID 1089).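 Also: growth of clinical yeast isolate S. cerevisiae YJM 789 seeded 1000 cells per well; test concentration not given here.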 Conditions: higher = more signal, called active from +8 up or from −8 down.
A short description of experiment [13]: S. pombe growth modifiers, basal conditions – strain 972, OD600, 24 h, no modulator, primary screen (AID 1090).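 Also: basal condition with compound alone and no growth modifier present; test concentration not given here.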 Conditions: S. pombe 972 growth, higher = more signal, called active from +8 up or from −8 down.
Experiment [14] in a line: budding yeast growth modifiers under rapamycin – strain BY4716, OD600, 96 h, primary screen (AID 1091). Also: test concentration not given here. Particulars: S. cerevisiae BY4716 + rapamycin, higher = more signal, called active from +8 up or from −8 down.
The target in experiment [15] is Torsin-1A-interacting protein 2 (Homo sapiens) (UniProt Q8NFQ8). Description: small molecules binding lysate-expressed LULL1 – cell lysate, human LULL1 lysate, 635/667 nm fluorescence, primary screen (AID 1092).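 Also: probe is lysate of COS7 cells overexpressing human LULL1; score merges per-feature 667 nm fluorescence with signal-to-noise.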 Conditions: small-molecule microarray, hLULL1 lysate binding, 635 nm fluorescence; higher = more signal.
Experiment [16] is described as follows: optical density change of DRC41 E. coli – strain DRC41, OD650, 24 h, E. coli filamentation project, primary screen (AID 1093).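 Also: MC1000 strain lacking acrAB efflux and sulA so SOS filamentation is blocked; test concentration not given here.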 Particulars: E. coli DRC41 growth, higher = more signal, called active from +8 up or from −8 down.
Experiment [17] in a line: probe aLefty2 binding to arrayed compounds – biochemical, biotinylated probe, 635/667 nm fluorescence, primary screen (AID 1094).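 Also: score merges spot fluorescence near 667 nm with spot signal-to-noise ratio.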 Conditions: small-molecule microarray, higher = more signal.
Experiment [18] deals with Noggin (protein binding on small-molecule microarray). Description: small molecules binding Noggin protein – biochemical, 635/667 nm fluorescence, primary screen (AID 1095).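 Also: score merges 667 nm feature fluorescence with signal to noise over triplicate slides.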 Conditions: 635 nm fluorescence, higher = more signal.
The target in experiment [19] is Neurogenic locus notch homolog protein 3 (Homo sapiens) (UniProt Q9UM47). The experiment can be described thus: small molecules binding NOTCH3 protein – biochemical, 635/667 nm fluorescence, primary screen (AID 1096). Conditions: small-molecule microarray, 635 nm fluorescence, higher = more signal.
A short description of experiment [20]: probe aEGFR binding to arrayed compounds – biochemical, biotinylated probe, 635/667 nm fluorescence, primary screen (AID 1097).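 Also: probe is a biotinylated anti-EGFR antibody binding compounds printed on slides; score combines fluorescence near 667 nm and signal to noise of each spot.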 Conditions: small-molecule microarray, higher = more signal.

Sequence of Pro-neuregulin-1, membrane-bound isoform (Homo sapiens) (Q02297 whole entry, looked up, the tested form may be a part, canonical isoform): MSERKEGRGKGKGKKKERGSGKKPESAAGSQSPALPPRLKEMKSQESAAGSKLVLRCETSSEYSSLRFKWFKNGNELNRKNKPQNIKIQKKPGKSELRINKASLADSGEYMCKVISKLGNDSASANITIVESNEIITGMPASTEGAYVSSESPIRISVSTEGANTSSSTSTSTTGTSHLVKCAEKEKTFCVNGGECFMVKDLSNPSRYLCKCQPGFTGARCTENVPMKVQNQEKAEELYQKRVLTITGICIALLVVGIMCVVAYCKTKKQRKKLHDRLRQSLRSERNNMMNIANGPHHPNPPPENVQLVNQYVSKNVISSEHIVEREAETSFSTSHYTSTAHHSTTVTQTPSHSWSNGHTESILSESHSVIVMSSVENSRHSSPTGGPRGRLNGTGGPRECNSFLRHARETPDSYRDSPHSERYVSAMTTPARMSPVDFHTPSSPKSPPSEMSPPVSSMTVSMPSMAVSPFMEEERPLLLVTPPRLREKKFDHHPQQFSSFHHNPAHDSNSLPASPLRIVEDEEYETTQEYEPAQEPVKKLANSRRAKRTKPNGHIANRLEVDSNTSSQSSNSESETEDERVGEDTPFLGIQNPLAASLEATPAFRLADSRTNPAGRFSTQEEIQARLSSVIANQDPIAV
Sequence of Neurogenic locus notch homolog protein 3 (Homo sapiens) (Q9UM47 whole entry, looked up): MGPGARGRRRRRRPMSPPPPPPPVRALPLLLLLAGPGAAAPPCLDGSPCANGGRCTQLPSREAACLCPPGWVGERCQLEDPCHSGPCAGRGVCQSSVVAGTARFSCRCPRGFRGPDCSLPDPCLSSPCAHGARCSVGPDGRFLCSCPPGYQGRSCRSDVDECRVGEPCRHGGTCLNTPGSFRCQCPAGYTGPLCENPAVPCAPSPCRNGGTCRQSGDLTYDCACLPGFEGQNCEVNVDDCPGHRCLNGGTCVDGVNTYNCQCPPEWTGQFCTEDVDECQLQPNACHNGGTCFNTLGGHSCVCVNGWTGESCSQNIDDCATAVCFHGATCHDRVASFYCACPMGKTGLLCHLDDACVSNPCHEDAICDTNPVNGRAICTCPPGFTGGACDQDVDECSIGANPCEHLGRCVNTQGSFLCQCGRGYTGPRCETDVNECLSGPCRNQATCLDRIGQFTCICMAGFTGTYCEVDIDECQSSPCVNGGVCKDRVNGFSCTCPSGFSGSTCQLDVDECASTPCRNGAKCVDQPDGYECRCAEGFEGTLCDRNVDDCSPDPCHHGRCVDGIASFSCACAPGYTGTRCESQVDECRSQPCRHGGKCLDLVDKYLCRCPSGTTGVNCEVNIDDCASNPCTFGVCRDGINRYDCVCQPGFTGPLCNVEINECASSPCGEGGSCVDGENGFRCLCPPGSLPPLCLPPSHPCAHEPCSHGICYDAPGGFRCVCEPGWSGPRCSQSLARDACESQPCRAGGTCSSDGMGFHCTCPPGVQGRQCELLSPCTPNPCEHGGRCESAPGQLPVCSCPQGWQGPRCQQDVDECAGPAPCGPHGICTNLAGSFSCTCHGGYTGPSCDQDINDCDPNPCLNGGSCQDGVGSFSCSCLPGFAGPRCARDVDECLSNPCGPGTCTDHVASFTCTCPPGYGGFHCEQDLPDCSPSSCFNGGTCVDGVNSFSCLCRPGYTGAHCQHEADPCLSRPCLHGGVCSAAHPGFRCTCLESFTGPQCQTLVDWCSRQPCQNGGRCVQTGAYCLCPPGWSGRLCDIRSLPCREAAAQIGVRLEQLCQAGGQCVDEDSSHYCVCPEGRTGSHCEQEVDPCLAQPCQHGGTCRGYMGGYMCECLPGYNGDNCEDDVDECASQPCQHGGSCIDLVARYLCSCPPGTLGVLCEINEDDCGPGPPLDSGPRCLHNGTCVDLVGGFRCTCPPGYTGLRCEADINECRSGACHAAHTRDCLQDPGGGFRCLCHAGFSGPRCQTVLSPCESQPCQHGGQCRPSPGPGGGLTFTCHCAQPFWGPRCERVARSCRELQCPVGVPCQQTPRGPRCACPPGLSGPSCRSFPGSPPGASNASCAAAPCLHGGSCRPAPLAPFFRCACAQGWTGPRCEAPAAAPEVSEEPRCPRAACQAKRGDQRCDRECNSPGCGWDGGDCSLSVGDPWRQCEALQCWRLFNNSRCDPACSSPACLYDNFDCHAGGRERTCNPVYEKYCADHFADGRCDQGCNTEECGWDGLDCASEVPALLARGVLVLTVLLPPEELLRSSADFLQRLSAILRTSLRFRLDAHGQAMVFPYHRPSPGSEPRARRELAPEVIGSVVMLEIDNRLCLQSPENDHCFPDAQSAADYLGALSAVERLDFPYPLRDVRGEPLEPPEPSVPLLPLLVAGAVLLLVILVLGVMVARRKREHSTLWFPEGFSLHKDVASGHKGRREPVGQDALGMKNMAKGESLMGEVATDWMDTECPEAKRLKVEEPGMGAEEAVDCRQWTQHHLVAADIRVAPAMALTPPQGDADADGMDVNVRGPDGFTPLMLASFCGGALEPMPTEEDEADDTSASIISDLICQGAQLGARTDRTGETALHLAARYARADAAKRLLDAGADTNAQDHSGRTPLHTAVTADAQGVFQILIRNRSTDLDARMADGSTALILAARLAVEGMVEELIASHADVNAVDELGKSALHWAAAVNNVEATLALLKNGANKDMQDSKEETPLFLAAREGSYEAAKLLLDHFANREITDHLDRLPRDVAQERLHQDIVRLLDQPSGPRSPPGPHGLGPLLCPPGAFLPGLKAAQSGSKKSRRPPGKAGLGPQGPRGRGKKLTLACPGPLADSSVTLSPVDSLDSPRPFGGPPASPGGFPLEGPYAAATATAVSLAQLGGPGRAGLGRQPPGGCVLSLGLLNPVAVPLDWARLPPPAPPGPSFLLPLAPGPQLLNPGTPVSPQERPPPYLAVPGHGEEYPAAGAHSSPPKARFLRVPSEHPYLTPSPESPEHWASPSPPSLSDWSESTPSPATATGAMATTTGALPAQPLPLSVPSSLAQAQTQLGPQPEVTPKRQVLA
Sequence of Torsin-1A-interacting protein 2 (Homo sapiens) (Q8NFQ8 whole entry, looked up): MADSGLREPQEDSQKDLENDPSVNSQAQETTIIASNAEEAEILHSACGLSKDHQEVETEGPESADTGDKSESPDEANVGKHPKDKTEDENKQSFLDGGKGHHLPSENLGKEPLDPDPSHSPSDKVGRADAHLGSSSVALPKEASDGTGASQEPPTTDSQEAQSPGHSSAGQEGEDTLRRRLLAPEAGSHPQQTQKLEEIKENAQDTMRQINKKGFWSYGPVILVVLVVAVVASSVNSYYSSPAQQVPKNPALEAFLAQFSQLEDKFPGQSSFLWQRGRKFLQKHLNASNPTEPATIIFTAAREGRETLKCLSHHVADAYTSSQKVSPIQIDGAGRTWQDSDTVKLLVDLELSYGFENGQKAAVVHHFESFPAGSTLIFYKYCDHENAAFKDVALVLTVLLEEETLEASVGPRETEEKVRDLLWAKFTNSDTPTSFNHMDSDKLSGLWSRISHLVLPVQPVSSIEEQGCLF

Consider `[N-]=[N+]=NCc1ccccc1[C@H]1OC(c2ccc(OCCCO)cc2)=N[C@@]1(CCS(=O)(=O)c1ccccc1)C(=O)N1CCOCC1`, for which the composite z-score was 0.476 in experiment [1]; 0.525 in [2]; 0.221 in experiment [3]; 1.03 in experiment [4]; 1.63 in experiment [5]; 2.18 in experiment [6]. In addition, the composite z-score is 1.16 in experiment [7]; 1.86 in [9]; -0.0391 in experiment [10]; 1.27 in experiment [11]; 3.65 in [15]; 0.663 in experiment [17]. Besides, the composite z-score in experiment [18] turned out to be 0.346; in experiment [19], 1.1; in experiment [20], 0.302. In addition, the z-score was 0.51 (inactive) in [8]; 0.0373 (inactive) in [12]; 0.553 (inactive) in [13]; 2.23 (inactive) in experiment [14]; 0.151 (inactive) in experiment [16].

For `CCCCC(CC)C(O)C1C=CC2C(=O)N(c3ccccc3)C(=O)C2N1Nc1ccccc1` (stereo not given), the composite z-score in experiment [1] stood at 0.0807; in experiment [2], 0.34; in experiment [3] it was 0.0472; in [4], 0.698; in experiment [5] it was 1.46; in experiment [6], 0.796. Besides, the composite z-score in experiment [7] is 1.06; in experiment [9], 1.1; in experiment [10] it was -0.0618; in experiment [11] it was 0.527; in experiment [15], 2.94; in [17], 0.0319. The composite z-score in experiment [18] was -0.0087; in [19] it was 1.11; in experiment [20], 0.0276. For the same molecule, the z-score is -0.274 (inactive) in experiment [8]; 0.549 (inactive) in experiment [12]; 0.645 (inactive) in experiment [13]; 0.804 (inactive) in [14]; -1.54 (inactive) in [16].

As for `C=CC[C@]1(C(=O)N2CCOCC2)N=C(c2ccc(OCCCO)cc2)O[C@H]1c1ccccc1`, the composite z-score in [1] came to 0.744; in experiment [2], 0.905; in experiment [3], 0.0445; in experiment [4] it was 0.147; in experiment [5] it was 0.618; in experiment [6], 2.1. Besides, the composite z-score in experiment [7] was 1.25; in [9], 0.374; in [10], -0.251; in experiment [11] it was 0.74; in experiment [15] it was 3.56; in [17], -0.0212. The values for the composite z-score in experiment [18], in experiment [19] and in experiment [20] were -0.243, 0.175 and -0.165, respectively. For the same molecule, the z-score in [8] is 0.54 (inactive); in experiment [12] it was -1.8 (inactive); in [13], -2.42 (inactive); in experiment [14] it was -1.67 (inactive); in [16] it was 0.382 (inactive).

Turning to `C=CCOC(=O)[C@H]1[C@@H]2C(=O)O[C@@H](c3ccccc3)[C@@H](c3ccccc3)N2[C@@H](c2ccc(OCCOC(=O)[C@@H]3C[C@@H]4C(=O)NCC(=O)N4[C@@H]3c3ccc(O)cc3)cc2)[C@]12C(=O)Nc1ccccc12`, the composite z-score in experiment [1] is -0.214; in [2], 0.454; in [3], -0.0296; in experiment [4] it was 0.515; in experiment [5], -0.111; in [6] it was -0.373. For the same molecule, the composite z-score in experiment [7] is 1.26; in experiment [9], -0.112; in experiment [10] it was -0.0237; in experiment [11], 1.56; in [15], 2.35; in [17], -0.153. In addition, the composite z-score in experiment [18] was 1.81; in [19], 1.12; in experiment [20], -0.0828. Further, the z-score is -1.27 (inactive) in experiment [8]; -4.85 (inactive) in experiment [12]; -0.234 (inactive) in experiment [13]; 1.47 (inactive) in [14]; 2.36 (inactive) in experiment [16].

Turning to `C=C[C@H](COC(C)=O)N(Cc1ccc(OC(C)=O)c(OC)c1)S(=O)(=O)c1ccc(Br)cc1`, the composite z-score in experiment [1] was -0.0411; in [2], 1.46; in experiment [3] it was 0.125; in experiment [4], 0.311; in experiment [5] it was 0.86; in [6], 0.785. Besides, the composite z-score in experiment [7] was 1.14; in [9] it was 0.413; in experiment [10], -0.0024; in experiment [11], 0.484; in experiment [15], 1.81; in experiment [17], 0.15. Also, the composite z-score in experiment [18] came out at 0.337; in [19] it was 0.176; in experiment [20], 0.312. Besides, the z-score was -3.46 (inactive) in experiment [8]; -2.5 (inactive) in experiment [12]; -1.08 (inactive) in [13]; 0.105 (inactive) in [14]; 1.24 (inactive) in experiment [16].
